The entries come from a sample that favours hits as a whole.
LmPK inhibitor: blocks Leishmania mexicana pyruvate kinase activity | Q27686 | purified LmPK, Kinase-Glo ATP luminescence, 1 h | Potency, µM (highest dose often 57.5 µM), without a hit: at the highest dose activity change, negative = inhibition, hits mostly inhibitors | 290,000 compounds, 0.37% hits | AID 1721; further: potency means the concentration at half of the fitted maximal effect; on the % scale 0 is the no-effect control and ±100 the full control effect
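Pyruvate kinase activity monitored as ATP production (luciferase luminescence). Conditions: 0.1 nM enzyme, 0.5 mM PEP, 0.1 mM ADP, 1 h, RT; normalized against uninhibited and no-enzyme wells.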
Shiga toxin inh: inhibitors of Shiga toxin in Vero cells | Vero cells, Shiga toxin protein synthesis inhibition reporter | inhibition, % at 38.7 µM | AID 2315 | 290,000 compounds, 9.2% hits; in the data active means inhibition mostly above about 28%, no sharp cut-off; inactive means mostly below about 43%; further: 0% is about no effect
FBPA Giardia inh: Giardia lamblia aldolase inhibition | A8B2U2 | purified Giardia FBPA | Potency, µM (top dose mostly 59.6 µM), for inactives: top-dose activity, negative = inhibition, actives largely listed as inhibitors | 290,000 compounds, 0.71% hits | AID 2451; further: potency means the concentration at half of the fitted maximal effect; on the % scale 0 is the no-effect control and ±100 the full control effect; nearly all actives have a fitted effect of over 55% in size
Target sequence (A8B2U2 whole entry, looked up): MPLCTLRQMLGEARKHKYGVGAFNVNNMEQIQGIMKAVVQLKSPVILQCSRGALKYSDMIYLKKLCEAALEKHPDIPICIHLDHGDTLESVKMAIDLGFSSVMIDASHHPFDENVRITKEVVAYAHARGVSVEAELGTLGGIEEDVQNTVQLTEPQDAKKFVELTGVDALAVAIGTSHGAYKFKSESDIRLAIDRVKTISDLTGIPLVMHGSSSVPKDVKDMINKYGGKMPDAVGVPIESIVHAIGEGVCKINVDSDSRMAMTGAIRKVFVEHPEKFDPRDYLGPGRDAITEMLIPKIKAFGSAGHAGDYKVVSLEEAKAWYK
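Giardia FBPA (40 nM reagent) was preincubated 10 min at RT with compound (up to 57.5 uM final), then substrate plus GAPDH/TPI/NAD/arsenate coupling system with diaphorase/resazurin was added; resorufin fluorescence (525/598 nm) was read after 20 min.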
Sm TGR block: inhibitors of Schistosoma mansoni thioredoxin glutathione reductase; 360,000 compounds, 3% hits; Potency, µM (doses to about 114 µM), for the others: at the top dose activity change, negative = inhibition, hits mostly inhibitors; purified TGR, DTNB reduction, TNB absorbance 405 nm; further: potency means the concentration at half of the fitted maximal effect; on the % scale 0 is the no-effect control and ±100 the full control effect; nearly all actives have a fitted effect of over 60% in size
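Kinetic colorimetric format: TGR-catalysed, NADPH-driven DTNB reduction monitored via TNB absorbance. Enzyme dispensed at 20 nM; compound exposure 15 min at room temperature before reaction start.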
Tb PYK inh: inhibitors of Trypanosoma brucei pyruvate kinase | TbPYK enzyme, Kinase-Glo Plus ATP luminescence, 45 min | Potency, µM (series often up to 76.8 µM), for the others: at the highest dose activity, negative = inhibition, actives largely listed as inhibitors | 410,000 compounds, 0.12% hits; further: potency means the concentration at half of the fitted maximal effect; on the % scale 0 is the no-effect control and ±100 the full control effect; nearly all actives have a fitted effect of over 50% in size
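Activity of T. brucei pyruvate kinase was followed by Kinase-Glo Plus luminescence after the enzyme reacted 45 min at room temperature with 130 uM ADP (final) and substrate. Test compounds were added before ADP at multiple concentrations.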
CHX counter: counter-screen hit for Shiga toxin inhibitors, cycloheximide. 300,000 compounds, 12% hits. cell reporter, cycloheximide protein synthesis inhibition counterscreen. max response, %; in the data active means max response mostly above about 13%, no sharp cut-off; inactive means mostly below about 14%; further: read at 38.3 µM for the half of the compounds with a filed dose; 0% is about no effect
Numbers without * were called inactive; ? = inconclusive; nt = no result shown; [ ] = remark or other dose. Unless noted, the call rests on the fitted dose curve; in most records, active means well fitted curve in the direction sought with a large enough effect; inconclusive means small, poorly fitted or top-dose-only effect, or another doubt; inactive means no such curve, though single readings can be large; an effect the other way counts as inactive or inconclusive.

SMILES | LmPK inhibitor | Shiga toxin inh | FBPA Giardia inh | Sm TGR block | Tb PYK inh | CHX counter
COc1ccc2c(=O)c3c(=O)n(Cc4ccco4)c(-c4ccco4)nc3oc2c1 | 3% | 9 | -13% | 40µM* | -14% | -2
O=C(NC1CCCCC1)C(c1ccncc1)N(C(=O)c1csnn1)c1ccccc1 (centres undefined) | -1% | 18 | 14% | -11% | -3% | -10
CC1CCCCN1S(=O)(=O)c1cc2c3c(c1)CC(=O)N3CCC2 (centres undefined) | nt | nt | nt | 8% | -9% | nt
Cc1ccc(NS(=O)(=O)c2ccc(C(=O)N3CCCCCC3)cc2)cc1 | nt | nt | nt | -18% | -8% | nt
CCC(C)OC(=O)c1[nH]c2c(c1C)C(=O)CC(c1ccc(N(C)C)cc1)C2 (centres undefined) | -4% | 57* | -26% | -26% | -1% | 41*
C/C(=N\NC(=O)c1ccccc1O)c1c(O)n(C2CCCCC2)c(=O)[nH]c1=O | -4% | 41* | nt | -16% | -7% | 23*
CC(=O)c1sc(NCc2ccc(C)cc2)nc1C | -2% | 103* | -9% | -3% | 0% | 43*
O=C(NCCc1ccccc1)c1sc2ncccc2c1-n1cccc1 | nt | nt | nt | 7% | -3% | nt
CCc1nn2c(=O)cc(COC(=O)c3cc(Cl)c(OC)c(OC)c3)nc2s1 | nt | nt | nt | -10% | 0% | nt
O=C(CN1C(=O)CCS(=O)(=O)c2ccccc21)Nc1ccc2c(c1)OCCO2 | 3% | -2 | -11% | 0% | -11% | -2
CCOc1cccc(C(=O)Nc2c(C(=O)c3ccc(OC)cc3)oc3ccccc23)c1 | nt | nt | nt | 0% | -8% | nt
COc1ccc(S(=O)(=O)N2Cc3ccccc3CC2C(=O)Nc2nccs2)cc1OC (centres undefined) | 4% | 92* | 3% | -18% | -6% | 43*
COc1ccc(-c2nc(CS(=O)CC(=O)N3CCCC3)c(C)o2)cc1 (centres undefined) | 3% | -2 | 1% | 7.1µM* | 3% | 7
CN1CCC(N(C)CC(O)c2ccccc2)CC1 (centres undefined) | -3% | -6 | ? | 13µM* | -12% | -1
CCCCCCn1cnc2c(oc3nc4c(cc32)CCCC4)c1=O | 1% | 9 | -1% | -15% | -2% | 12*
O=C(CN1CCSCC1)N/N=C/c1cccc(Cl)c1 | 0% | 11 | ? | 0% | -4% | 15*
COc1ccc(C(=O)NNC2=Nc3cccc4cccc2c34)cc1 | 2% | -17 | 8% | 6% | -1% | 1
COc1cc(C2N3CC4(C)CN2CC(C)(C3)C4)ccc1O (centres undefined) | -2% | 13 | 9% | 4% | -8% | -2
Nc1nc2cc3c(cc2cc1C(=O)NCc1ccc(F)cc1)OCO3 | nt | nt | nt | nt | -2% | nt
CCCSc1nc2cc(C)c(C)cc2n1CC(O)CO (centres undefined) | -1% | 78* | -4% | -9% | 0% | 21*
CC(C)c1ccc(C2=CC(c3ccc(C(C)C)cc3)n3nnnc3N2)cc1 (centres undefined) | nt | nt | nt | -4% | -12% | nt
COc1cccc(Cn2c(SCC(=O)N3CCN(c4ccc(F)cc4)CC3)nc3ccccc32)c1 | nt | nt | nt | -1% | -2% | nt
CCCCn1c2ccccc2c2nnc(SCC(=O)Nc3ccc(NC(C)=O)cc3)nc21 | nt | nt | nt | -1% | 4% | nt
COC(=O)c1nccnc1N | nt | nt | nt | nt | 4% | nt
COc1ccc(CC(=O)NCc2ccc(Cl)cc2)cc1S(=O)(=O)N1CCOCC1 | nt | nt | nt | 3% | -2% | nt
SMILES | LmPK inhibitor | Shiga toxin inh | FBPA Giardia inh | Sm TGR block | Tb PYK inh | CHX counter
Cc1cc(C)n2nc(SCc3ccccc3F)nc2n1 | 4% | 16 | 6% | -7% | -5% | -1
COc1ccc(N2C(=O)/C(=C/c3ccc(C)o3)C(=O)NC2=S)cc1 | -1% | 27 | ? | 1.3µM* | ? | -1
CCC1CCCCN1C(=O)CSc1nnc(-c2cccc(Cl)c2)o1 (centres undefined) | 3% | 98* | 3% | 0% | -6% | 29*
COC(=O)Cc1ccc(NC(=S)Nc2ccccn2)cc1 | 8% | 74* | -15% | ? | -4% | 31*
CCC(=O)Nc1ccc(C(=O)Cn2ncc(Cl)c(Cl)c2=O)cc1 | 1% | 54* | 0% | 2.8µM* | 2% | 46*
COc1ccc(-c2noc(CSCC(=O)Nc3cc(OC)c(OC)c(OC)c3)n2)cc1OC | nt | nt | nt | 1% | -4% | nt
O=C(Nc1ccc(N2CCOCC2)c(Cl)c1)c1ccccc1Cl | 2% | 60* | -16% | 17% | 4% | 30*
COc1ccc(CNC(=O)CCc2nnc3n(CC(C)C)c(=O)c4ccccc4n23)cc1 | nt | nt | nt | 0% | -9% | nt
O=C(Nc1ccccc1F)c1cnccn1 | -4% | 53* | 5% | 1% | -2% | 18*
Cc1ccc(S(=O)(=O)Nc2ccc(C(=O)N3CCCC3)cc2)c(C)c1NS(C)(=O)=O | 0% | -2 | 10% | 2% | -2% | 6
O=C(N/N=C/c1cccc(Br)c1)c1ccc(Cn2cc(Br)cn2)o1 | 4% | 56* | -14% | 1% | -1% | 17
CCOc1ccc(C2C(C(=O)c3ccc(C)o3)=C(O)C(=O)N2CCN2CCOCC2)cc1OC (centres undefined) | 3% | -7 | -10% | 50µM* | 11% | -10
COc1ccc(N/N=C/c2c(O)n(-c3cccc(C)c3)c(=O)[nH]c2=O)cc1 | 4% | 48 | -25% | ? | -14% | 18*
COc1cc(NC(=O)c2ccco2)c(C(=O)OCC(=O)c2c[nH]c3ccccc23)cc1OC | 1% | 18 | -3% | 5% | -9% | 0
Oc1ccc(/C=N/NC(=S)Nc2cccnc2)cc1O | -3% | -30 | ? | -17% | -2% | 1
CCOC(=O)N1CCC(Nc2nc3ccccc3n3nnnc23)CC1 | -4% | 54 | 6% | 10% | 3% | 19*
COc1cc(OC)cc(C(=O)Oc2ccc(/C=N/Nc3nc4ccccc4s3)cc2OC)c1 | -2% | 124* | -13% | -8% | -23% | 48*
Cc1ccc(-c2nc3cccnc3s2)cc1NC(=O)C1c2ccccc2Oc2ccccc21 | -3% | 29 | 4% | -1% | 1% | 30*
COc1ccc(NC(=O)CSc2nc3c(oc4ccccc43)c(=O)n2Cc2ccco2)cc1Cl | nt | 35 | nt | 2% | 9% | 16
O=C(NCCCNC1CCCCC1)c1ccc(/C=N/O)nc1 | 1% | 13 | -3% | -3% | -25% | 1
COC(=O)Nc1nnc(/C=C/c2ccccc2)s1 | -4% | 49* | 2% | 2% | -4% | 12
Fc1ccc(-c2csc(N3CCSCC3)n2)cc1 | -2% | 98* | -3% | 1% | 3% | 32*
Cc1ccc(C(=O)C=CC=Cc2ccccc2)cc1 | nt | nt | nt | nt | -15% | nt
Cc1ccc(N2CCN(C(=O)c3cccs3)CC2)cc1C | 34% | nt | 14% | 35µM* | 2% | 15
COc1ccccc1C(=O)C1CCCN(C(=O)c2ccccc2C(C)=O)C1 (centres undefined) | -9% | 49* | -14% | -9% | 0% | 33*
Cc1c(C(=O)NCC2CCCO2)oc2ccc3c(c12)C(=O)CC(C)(C)O3 (centres undefined) | -5% | 75* | 3% | 3% | 5% | 40*
CCOc1ccc(C2=C(C(=O)CC)Sc3nncn3N2C(=O)CC)cc1 | nt | nt | nt | -31% | 2% | nt

Source: PubChem (National Center for Advancing Translational Sciences (NCATS))
